Reference: PubChem BioAssay (NCATS)
Inconclusive results are not listed. Unmarked numbers belong to inactive results. Active and inactive are the calls of the source. Calls come from the whole dose curve; as a rule, active = well fitted inhibition curve with a large enough effect; inconclusive = small, poorly fitted or top-dose-only effect; inactive = flat fitted curve, though single readings scatter.

Assay: P-glycoprotein substrates identified in KB-8-5-11 adenocarcinoma cell line, qHTS therapeutic library screen (AID 1346987); note: nearly all actives have a fitted effect of over 65% in size
Conditions: KB-8-5-11 (P-gp overexpressing) viability, CellTiter-Glo, 72 h; series mostly up to 44.5 µM; activity change, negative = cytotoxicity: at the top concentration
Summary of the method: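 Compounds are pinned in dose-response onto KB-8-5-11 cells (500 cells/well, colchicine-free medium) and left 72 h at 37 degree C. CellTiter-Glo luminescence then yields AC50 values.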
% is set by controls: 0 for no effect and ±100 for the full control effect; potency is the fitted concentration of half-maximal effect.

Structure (SMILES)	activity change, negative = cytotoxicity	outcome	Potency
C=C1CCC2[C@@](C)(C=O)CCC[C@]2(C)[C@H]1CC/C(C)=C/CO (some centres undefined)	0.557%	–	–
CC(C)=CCC/C(C)=C/CC/C(C)=C/CC[C@]1(C)CCc2cc(O)cc(C)c2O1	6.24% [at 17.3 µM]	–	–
COC(=O)c1ccc(O[C@@H]2O[C@H](CO)[C@@H](O)[C@H](O)[C@H]2O)c(OC)c1	–	inactive	–
COC(=O)C12C(=O)C(C)=C(O)C1(C)C(C)=CC1C34CCC(OC3=O)C(C)(C)C4CCC12C (centres undefined)	6.08% [at 17.3 µM]	–	–
CC(C)C(=O)c1cn(CC(=O)COc2ccc(Oc3ccccc3)cc2)c2ccc(C(=O)O)cc12	–	inactive	–
C=C1CC[C@H]2[C@@](C)(CCC(O)[C@@]2(C)CO)[C@@H]1C/C=C(/C(=O)O)C(O)CO (some centres undefined)	7.13%	–	–
C=C1CCC2C(C)(CO[C@@H]3O[C@H](CO)[C@@H](O)[C@H](O)[C@H]3O)C(O)CCC2(C)C1C(=O)CC1=CCOC1=O (some centres undefined)	8.63% [at 17.3 µM]	–	–
C=C1C[C@@]23CC[C@@H]4[C@](C)(C(=O)O)CCC[C@@]4(C)C2=CC[C@H]1C3	–	inactive	–
COC(=O)C1=CO[C@@H](O[C@@H]2O[C@H](CO)[C@@H](O)[C@H](O)[C@H]2O)[C@@H]2[C@@](C)(O)[C@@H](O)C[C@]12O	7.89% [at 17.3 µM]	–	–
Cc1cn2c(N)c(Cl)cc(C(=O)NCC3CCN(CC(C)C)CC3)c2n1	-23.3%	–	–
CCc1nc(C(N)=O)c(Nc2ccc(N3CCC(N4CCN(C)CC4)CC3)c(OC)c2)nc1NC1CCOCC1	–	–	5.7 µM (active)
COc1cc(C2Oc3c(OC)cc(/C=C/C(=O)OC[C@H]4O[C@@H](OC(C)(C)C(=O)O)[C@H](O)[C@@H](O)[C@@H]4O)cc3C2CO)ccc1O (some centres undefined)	5.69% [at 17.3 µM]	–	–
COc1cc(/C=C/C(=O)OC(C)(C)C(OC2OC(CO)C(O)C(O)C2O)C(=O)OCc2ccc(OC3OC(CO)C(O)C(O)C3O)cc2)ccc1O (centres undefined)	–	inactive [at 17.3 µM]	–
C[C@@H](OC(=O)/C=C/c1ccc(O)cc1)C1=C[C@]2(C=C[C@@H]3C(C(=O)O)=CO[C@@H](O[C@@H]4O[C@H](CO[C@@H]5O[C@H](CO)[C@@H](O)[C@H](O)[C@H]5O)[C@@H](O)[C@H](O)[C@H]4O)[C@@H]32)OC1=O	–	inactive [at 17.3 µM]	–
COc1ccc([C@@H]2N[C@H](C(=O)O)Cc3c2[nH]c2ccccc32)cc1CN1CCN(c2ccccc2F)CC1	9.21%	–	–
O=C(OCC12OC1C=CC(OC(=O)c1ccccc1)C2O)c1ccccc1 (centres undefined)	5.62%	–	–
CCc1cc2c(=O)c(-c3nc4ccccc4s3)coc2c(CN2CCCCC2)c1O	-4.09% [at 17.3 µM]	–	–
CC1(C)CCC(C)(C)c2cc3c(cc21)Sc1ccccc1N=C3c1ccc(C(=O)O)cc1	-19.3%	–	–
CC(=O)N[C@H]1[C@H](O[C@H]2CC[C@@]3(C)C(CC[C@]4(C)C3CC=C3C5CC(C)(C)CC[C@]5(C(=O)O)[C@H](O[C@@H]5O[C@H](CO)[C@@H](O)[C@H](O)[C@H]5O)C[C@]34C)C2(C)C)O[C@H](CO[C@@H]2OC[C@H](O)[C@H](O)[C@H]2O[C@@H]2OC[C@@H](O)[C@H](O)[C@H]2O)[C@@H](O)[C@@H]1O (some centres undefined)	–	inactive [at 9.29 µM]	–
COC1C=C([C@@H]2CC=C3[C@@]4(C)C(CC[C@]32C)[C@@]2(C)C=CC(=O)C(C)(C)C2C[C@H]4OC(C)=O)C(=O)O1 (some centres undefined)	-1.8% [at 17.3 µM]	–	–

Structure (SMILES)	activity change, negative = cytotoxicity	outcome	Potency
C=C1C2(CCC(=O)OC2(C)C)CC(OC(=O)/C(C)=C/C)C2(C)C13OC14C(=O)OC(C)(C(=O)C12C(=O)OC4C)C3OC(C)=O (centres undefined)	–	inactive [at 17.3 µM]	–
CC(C)C1=CC2=CCC3[C@](C)(CCC[C@@]3(C)C(=O)O)C2CC1=O (some centres undefined)	–	inactive	–
O=C(NN1CCCCC1)c1nn(-c2ccc(Cl)cc2Cl)c(-c2ccc(C#Cc3ccc(C(F)(F)F)cc3)s2)c1CNS(=O)(=O)N1CCCC1	-4.08%	–	–
C[C@@]12C[C@]3(O)O[C@H](O1)[C@]1(COC(=O)c4ccccc4)[C@H]3C[C@@]12O[C@@H]1O[C@H](COC(=O)c2ccccc2)[C@@H](O)[C@H](O)[C@H]1O	–	inactive [at 17.3 µM]	–
C=C(C)C1CC2(CO)C(=CC1=O)CCC(O)C2C (centres undefined)	7.08%	–	–
CC(=O)OC[C@@]12[C@H](O)C[C@]3(C)C(=CCC4[C@@]5(C)CC[C@H](O[C@@H]6O[C@H](C(=O)O)[C@@H](O[C@@H]7O[C@H](CO)[C@@H](O)[C@H](O)[C@H]7O)[C@H](O)[C@H]6O[C@@H]6O[C@H](CO)[C@@H](O)[C@H](O)[C@H]6O)[C@](C)(CO)C5CC[C@]43C)[C@@H]1CC(C)(C)[C@@H](OC(C)=O)[C@@H]2O (some centres undefined)	4.33% [at 9.29 µM]	–	–
CCOC(=O)N1CCC(NCCNC(=O)c2ccccc2C)CC1	6.24%	–	–
CC(C)CC1(C(=O)OCc2ccc(O[C@@H]3O[C@H](CO)[C@@H](O)[C@H](O)[C@H]3O)cc2)CC(=O)OC(C(=O)O)CC(=O)OCC2OC(O1)C(OC(=O)/C=C/c1ccc(O)cc1)C(O)C2O (some centres undefined)	–	inactive [at 9.29 µM]	–
CCCCNC(=O)[C@@H]1Cc2ccccc2N1C(=O)[C@@H](N)CC	–	inactive	–
CC/C=C\C[C@H]1C(=O)C=C[C@@H]1CCCCCCCC(=O)O	–	inactive	–
COc1cc(/C=C/C(=O)OC2[C@H](O)CC(O)(C(=O)O)C[C@H]2O)ccc1O (some centres undefined)	–	inactive	–
C[C@@H]1O[C@@H](OC[C@H]2O[C@@H](OCC3CCC4CC3C4(C)C)[C@H](O)[C@@H](O)[C@@H]2O)[C@H](O)[C@H](O)[C@H]1O (some centres undefined)	–	inactive [at 17.3 µM]	–
O=C(O)Cc1nn(Cc2nc3cc(C(F)(F)F)ccc3s2)c(=O)c2nccnc12	–	inactive	–
CC1(C)CCCC2(C)C3=C(C(=O)OC3O)C(O)CC12 (centres undefined)	–	inactive	–
c1ccc(Cc2ncc3c(n2)CCNCC3)cc1	–	inactive	–
CC1=CC(=O)C[C@H]2[C@@H]1CC[C@@H](C)[C@]21CO[C@H](c2ccoc2)C1=O	-5.74%	–	–
O=C(/C=C/c1ccc(O)cc1)OC[C@]12O[C@H]1[C@@H](O)[C@@H]1C=CO[C@@H](O[C@@H]3O[C@H](CO)[C@@H](O)[C@H](O)[C@H]3O)[C@@H]12	–	inactive [at 17.3 µM]	–
CCC(C)(O)C(O)C(=O)OCc1ccc(O[C@@H]2O[C@H](CO)[C@@H](O)[C@H](O)[C@H]2O)c(OC)c1 (some centres undefined)	2.32% [at 17.3 µM]	–	–
CC(C)C(C#N)O[C@@H]1O[C@H](CO[C@@H]2OC[C@](O)(CO)[C@H]2O)[C@@H](O)[C@H](O)[C@H]1O (some centres undefined)	1.66%	–	–
